# Test results: the OligoGym collection
# Molecular target: TRPV1
# Experiment: pooled miR-30 sensor sort-seq; sequence = guide strand
# Details: shRNA
# Also: reference of the scale not given here.
row,Sequence,sensor-assay potency score (higher = more potent)
1,TTAAGGAAGCTCTTCTCCGTGT,-0.306
2,TTGAAGTAGAAGATGCGCTTGA,0.616
3,TCGCAGATAAACTTCCTCGGGC,0.131
4,ATGCTCGTCACAAACTTCGTGT,-0.192
5,TTGTCTGTGAGGTGCTTCTTGC,-0.584
6,TTGGTGTTCCAGGTGGTCCAGT,-0.829
7,TAACTCGGAAATAGTCTCCAGT,0.133
8,ATGTAGACAAACATGAAACGGC,-0.484
9,TTGAGCAGGAGGATGTAGGTGA,1.19
10,TAGCTGTCCGTGTAGCTGGCGT,-0.712
11,TAGTAGAGCATGTTGGTCCAGC,-0.185
12,TAGTAGCTGTCCGTGTAGCTGG,-0.744

# Molecular target: TSC1
# Experiment: as above
# Details: shRNA
row,Sequence,sensor-assay potency score (higher = more potent)
1,TAGAGTGACAGAACCTTTGCTG,0.691
2,TTCCAGGTAATAATCCACCAAG,-1.16
3,TGAACTTGCACTCAGACCCTGG,-0.099
4,ATATTTAACAACATCAGCCGAG,0.191
5,TAGCTGTCCAACACTGTCCGGG,-0.0259
6,TAGATATTGCAGCTTCTTCTTT,-0.827
7,TATCTTTTTCAATACTATCTTC,-0.463
8,TAGCATGGTTATCAACACCAAG,-0.952
9,TATTTAACAACATCAGCCGAGA,-0.654
10,TAGATATTTCTTCTGTTCCAAA,-1.26
